High-throughput results deposited in PubChem BioAssay by Broad Institute.
Glyco luc inh: N-linked glycosylation inhibition | D54 ERlucT glycosylation luciferase reporter, 24 h; percent of 100 nM tunicamycin response | AID 588692 | reporter increase, % at 12.5 µM | actives 0.23% (n = 360,000);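 active = mean luciferase reporter signal, scaled so untreated is 0 and the glycosylation-blocking control 100, at or above a set limit in every replicate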;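 note: luciferase carries N-glycosylation sites so blocking glycosylation raises the light; 0% = median of neutral control wells and 100% = median of 100 nM tunicamycin wells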
NSD2 inh: blocks human histone methyltransferase NSD2. O96028. NSD2 peptide methylation, AlphaScreen, 120 min. inhibition, % at 12.5 µM. actives 0.54% (n = 310,000). AID 743445; in the data active = inhibition above about 50%
Casp6 inh: caspase-6 (human) enzyme inhibition; P55212; purified caspase-6, Z-VEID-R110 cleavage fluorescence; inhibition, % at 12.5 µM; actives 0.53% (n = 350,000);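 active = mean inhibition across replicates at least about 35%, with every replicate also reaching that limit, limit read from the data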;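 note: 0% = median of neutral control wells and 100% = no fluorescence left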
Target sequence (P55212 24-179 limits assumed): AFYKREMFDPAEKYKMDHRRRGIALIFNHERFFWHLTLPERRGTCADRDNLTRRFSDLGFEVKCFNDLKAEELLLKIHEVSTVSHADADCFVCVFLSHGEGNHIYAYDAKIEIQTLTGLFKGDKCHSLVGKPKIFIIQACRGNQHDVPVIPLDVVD
Target sequence (P55212 194-293 limits assumed): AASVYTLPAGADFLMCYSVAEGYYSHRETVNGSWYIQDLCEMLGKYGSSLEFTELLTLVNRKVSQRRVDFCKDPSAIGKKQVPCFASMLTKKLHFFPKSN
SUMO Mot1 rescue: inhibitors of SUMOylation pathway: yeast Mot1-301 growth rescue; S. cerevisiae Mot1-301 growth rescue, ATP luminescence, 38.5C; percent above DMSO median, 100 means doubled; growth rescue, % at 18.8 µM; actives 1% (n = 320,000);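 active = every valid replicate shows activation above 250% relative to neutral control wells; inactive = the rest, any valid replicate at or below 250%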;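 note: OY570 slx delta 5 strain wells were the positive control but not used for scaling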
ALR H2O2 inh: blocks human ALR sulfhydryl oxidase activity | actives 3.8% (n = 290,000) | purified ALR, DTT oxidation, H2O2 HRP-luminol luminescence | inhibition, % (concentration not given with the values) | AID 485317;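 active = mean replicate inhibition above about 79%, with every replicate also reaching it, limit read from the data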
Target sequence (P55789 whole entry, looked up): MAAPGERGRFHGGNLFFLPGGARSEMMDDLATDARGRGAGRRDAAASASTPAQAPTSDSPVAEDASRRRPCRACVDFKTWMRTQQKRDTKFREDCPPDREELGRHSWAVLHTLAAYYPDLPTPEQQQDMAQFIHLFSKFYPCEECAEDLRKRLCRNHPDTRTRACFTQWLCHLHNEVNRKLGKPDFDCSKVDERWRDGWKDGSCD
CDK5 p35 inh: blocks human CDK5/p35 kinase activity; Q00535+Q15078; Recombinant CDK5/p35, ADP-Glo luminescence, 60 min; inhibition, % at 10 µM; actives 0.01% (n = 330,000); AID 488839;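 active = highest replicate inhibition of at least 50% and at least 75% of replicates reaching 50%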;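 note: plate controls were DMSO neutral control for no effect and GW8510 at 10 µM for full effect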
* = called active by the depositor; · = no result shown; ! = not confirmed by another sample. Only some compounds are listed: those with a hit (about 3.9% of all), similar ones and a draw of the others.

SMILES	Glyco luc inh	NSD2 inh	Casp6 inh	SUMO Mot1 rescue	ALR H2O2 inh	CDK5 p35 inh
COc1cc(/C=N/NC(=O)NC2CCCCC2)ccc1O	-1	-1	0	25	99*	0
Cc1cccc(N/N=C2/COC(C)(C)CC2=O)c1	-8	0	-2	53	93*	0
COc1cccc(S(=O)(=O)N[C@@H]2CC[C@H](CC(=O)NCc3ccc(F)cc3)O[C@@H]2CO)c1	·	·	1	·	·	·
Cc1ccc(OCC(=O)N/N=C/c2cn(C)c3ccccc23)cc1	2	17	0	136	-10	2
CCOCCCNC(=O)CS(=O)(=O)Cc1nc(-c2cccc(OC)c2)oc1C	3	4	·	3	98*	-5
CC1CCN(C(=O)CSc2nc3ccccc3s2)CC1	-1	2	·	-15	99*	-2
N#CCCN(C(=O)COC(=O)C1=COCCO1)c1ccc(F)cc1	1	-1	-1	-2	1	1
COc1ccc2nc(C)cc(Nc3ccc(N4CCN(C)CC4)cc3)c2c1	67*	13	·	19	96*	1
CCc1cc(=O)[nH]c(SCc2ccc(C)cc2)n1	2	0	3	-7	2	-2
C[C@@H]1CN([C@H](C)CO)C(=O)c2cc(C#CC3CC3)cnc2O[C@H]1CN(C)S(=O)(=O)c1cccc(F)c1	·	·	0	·	·	·
C/C=C/c1ccc2c(c1)O[C@@H](CN(C)C(=O)c1ccc(F)cc1)[C@H](C)CN([C@H](C)CO)S2(=O)=O	·	·	-1	·	·	·
O=S(=O)(O)c1cc(O)c(N=Nc2ccc(O)cc2O)c2ccccc12	-6	92*	52*	·	·	3
C[C@@H]1CN([C@H](C)CO)S(=O)(=O)c2ccc(-c3cccnc3)cc2O[C@@H]1CN(C)Cc1cncnc1	·	·	-3	·	·	·
CCCCCC(=O)NCC(C)NC(=O)CCCCC (configuration not stated)	-1	-3	·	486*	-7	·
C[C@@H]1CN([C@@H](C)CO)C(=O)Cc2cc(NC(=O)Nc3ccc(F)cc3)ccc2O[C@H]1CN(C)Cc1ccc(-c2ccccc2)cc1	·	·	0	·	·	·
Cc1ccc2oc(-c3ccccc3C(=O)O)cc(=O)c2c1	2	24	·	-2	·	-1
O=C(Cc1cccs1)Nc1nc(-c2ccccc2)cs1	-1	0	·	·	-5	-2
COc1ccc(NC(=O)Nc2ccc3nccnc3c2)cc1	-2	2	·	-4	100*	1
O=C(O)c1cccc(NC2=C(n3nnc4ccccc43)C(=O)c3ccccc3C2=O)c1	6	·	82*	·	-50	3
COc1ccc(N(CC(=O)NCc2ccco2)S(=O)(=O)c2ccc(C)cc2)cc1OC	-2	-4	0	324	·	-1
COc1cccc(S(=O)(=O)N2C[C@@H]3N[C@H](C2)C3c2ccc(-c3ccccc3C)cc2)c1 (some centres not stated)	·	·	37*!	·	·	·
Cn1nc(C(C)(C)C)cc1C(=O)NNC(=O)c1ccc(C(F)(F)F)cc1	4	-2	0	304*	-2	0
CCCn1c2ccccc2c2nc3ccccc3nc21	4	-12	·	164	-12	1
CO[C@H](CN(C)S(=O)(=O)c1ccccc1)[C@@H](C)CN(Cc1ccccc1Cl)[C@H](C)CO	·	·	2	·	·	·
Cc1occc1C(=O)NNC(=S)Nc1cccc([N+](=O)[O-])c1	2	-2	6	·	98*	1
SMILES	Glyco luc inh	NSD2 inh	Casp6 inh	SUMO Mot1 rescue	ALR H2O2 inh	CDK5 p35 inh
CCCn1c(N)c(C(=O)CSc2nc3ccccc3s2)c(=O)[nH]c1=O	-12	-7	-1	-5	97*	1
CN1C(=O)c2cc(NC(=O)C3CCOCC3)ccc2OC[C@H]2O[C@@H](CC(=O)NCC3CC3)CC[C@H]21	·	·	-3	·	·	·
C[C@H]1CN([C@@H](C)CO)C(=O)c2cc(NC(=O)C3CC3)ccc2O[C@H]1CN(C)S(=O)(=O)c1cn(C)cn1	·	·	-1	·	·	·
CN1C[C@@H]2[C@H](c3ccccc31)[C@H](CO)N2C(=O)C1CCOCC1	·	·	1	·	·	·
CN=c1scc(-c2cccs2)n1/N=C/c1ccccc1O	-25	1	1	16	87*	1
Cc1cc(Br)ccc1SCC(=O)OCC(=O)NCc1ccco1	0	1	48*	-8	7	-5
CC(=O)c1ccc(N=Nc2ccc(C)cc2)cc1	-18	31	0	·	·	2
Cc1ccc(SCC(=O)Nc2ccc(S(=O)(=O)Nc3ncccn3)cc2)cc1	1	1	0	2	90*	-1
O=C(CSc1nccn1Cc1ccco1)Nc1ccc(F)cc1	0	6	-1	4	99*	0
C/C(=N\NC(=O)c1c(C)nc2ccccn12)c1ccc(C(C)(C)C)cc1	10	-5	0	141	-9	1
Cn1c(SCC(=O)N=Nc2c(O)[nH]c3ccccc23)nc2ccccc21	·	·	·	-7	-15	·
CCN(CC)CCC(c1ccc(N(C)C)cc1)c1c(O)cc(OC)cc1OC (configuration not stated)	3	·	·	-15	99*	-3
O=C(CN1C(=O)S/C(=C\C=C\c2ccccc2)C1=O)Nc1ccc(C(=O)O)cc1	0	19	44*	-1	98*	3
COc1ccc(C2NC(=O)CS2)cc1OC (configuration not stated)	2	-3	·	158	98*	-1
C=CCn1c(Cc2cccc3ccccc23)n[nH]c1=S	-4	2	·	5	92*	1
CCC(C)c1c(O)nc(SCC(=O)N2CCCCCC2)[nH]c1=O (configuration not stated)	1	5	0	-3	97*	-2
CNC[C@@H]1OCCCC[C@H](C)Oc2ccc(NC(=O)Nc3ccc(F)cc3)cc2C(=O)N([C@@H](C)CO)C[C@H]1C	·	·	-7	·	·	·
O=C(O)Cn1cc(C(=S)N2CCCCC2)c2ccccc21	3	-3	3	107	91*	2
Cc1noc(NS(=O)(=O)c2ccc(NC(=O)CSc3nc4c(cc3C#N)CCCC4)cc2)c1C	1	·	5	-18	95*	2
COc1cc(/C=N/NC(=O)c2ccc(NC(=O)C3CCCCC3)cc2)ccc1O	0	1	1	9	51	-1
COC(=O)c1[nH]c2ccc(Cl)cc2c1NC(=O)Oc1ccccc1	2	3	·	110	100*	0
